Molecules are shown by their SMILES. The whole screen tested about 340,000 compounds, of which about 2,100 (0.62%) were called active. Not all results are given here. Entries with a potency or affinity are not part of this list. Unmarked numbers belong to inactive results.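 How the source made its calls: active means first-screen hits whose inhibition reached a set limit at any dose in the follow-up dose series; inconclusive means inhibition above the set first-screen limit but never retested; inactive means the rest.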

For this test, the target named is Rac GTPase-activating protein 1 (Homo sapiens) (UniProt Q9H0H5). Description: MgcRacGAP GTPase-activating activity inhibitors, confirmation, biochemical, ADP Hunter fluorescence, primary and confirmatory (AID 624330).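 Further: fluorescence reports GDP produced by GAP-driven GTP hydrolysis.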 To be noted: MgcRacGAP-stimulated Rac1 GTP hydrolysis, at 30 µM, hits give high values, GST-tagged Rac1 F28L mutant substrate.
Chain of Rac GTPase-activating protein 1 (Homo sapiens) (Q9H0H5 whole entry, looked up): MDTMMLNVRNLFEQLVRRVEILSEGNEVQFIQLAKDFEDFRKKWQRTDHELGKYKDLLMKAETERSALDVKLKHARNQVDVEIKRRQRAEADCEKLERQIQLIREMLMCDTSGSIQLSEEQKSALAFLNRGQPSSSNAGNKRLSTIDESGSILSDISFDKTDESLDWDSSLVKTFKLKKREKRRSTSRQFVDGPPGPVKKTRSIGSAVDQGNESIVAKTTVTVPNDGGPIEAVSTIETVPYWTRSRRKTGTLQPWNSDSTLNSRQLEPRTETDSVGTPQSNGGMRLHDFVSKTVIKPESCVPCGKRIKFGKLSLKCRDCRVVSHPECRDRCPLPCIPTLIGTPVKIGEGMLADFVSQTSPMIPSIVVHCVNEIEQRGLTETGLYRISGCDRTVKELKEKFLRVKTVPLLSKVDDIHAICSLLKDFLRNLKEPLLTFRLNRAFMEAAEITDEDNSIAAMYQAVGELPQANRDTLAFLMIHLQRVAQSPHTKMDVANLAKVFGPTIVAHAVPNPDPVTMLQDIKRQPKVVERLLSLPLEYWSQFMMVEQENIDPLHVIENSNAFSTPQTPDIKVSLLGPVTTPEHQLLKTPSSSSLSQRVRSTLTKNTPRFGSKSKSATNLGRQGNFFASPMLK
A word on the inhibition: it is the relative decrease from the control value, in per cent. Regarding `COc1ccc(N=C2C(=O)N3c4c(cccc42)C(C)=CC3(C)C)cc1`, the inhibition was 13.7%.

As for `C=CCN(Cc1nc(-c2ccc(OC)cc2)no1)C(=O)c1ccc2c(c1)OCO2`, the inhibition is 2.96%.

On to `Cn1cccc1/C=N/N1CCN(Cc2ccccc2)CC1`, for which the inhibition is 23%. As for `Clc1ccc(/C=N/N2CCN(Cc3ccccc3Cl)CC2)cc1`, the inhibition was 12%. Next, `CCN(CC)c1ccc(/C=N/N2CCN(Cc3ccccc3Cl)CC2)cc1`: -3.36%; `Cn1cccc1/C=N/N1CCN(Cc2cccc3ccccc23)CC1`: 25.4%. For `Cc1ccc(NC(=S)NCc2ccc3c(c2)cc(C)n3C)c(C)c1` the value was 9.16%; for `O=C(COC(=O)c1ccc(O)cc1)Nc1cccc(S(=O)(=O)N2CCCCC2)c1`, 5.81%. For `C=C(C)c1ccc(C(C)(C)NC(=O)N(Cc2ccccc2)Cc2ccco2)cc1` the value was 0.01%. Consider `CC(=O)Oc1ccc2oc(/C=C/N(C)C)c([N+](=O)[O-])c2c1`, for which the inhibition is 16.9%. For `C/C(=C/c1oc2ccc(O)cc2c1[N+](=O)[O-])N(C)C` the value was 14.9%. With `CCN(CC)S(=O)(=O)c1ccc(NC2=NS(=O)(=O)c3ccccc32)cc1`, the inhibition is 1.99%.

Take `O=S1(=O)N=C(Nc2ccc(N3CCOCC3)cc2)c2ccccc21`: the inhibition is 2.07%. Next, `CC(=O)Nc1ccc(NC2=CC(=O)CC(C)(C)C2)cc1`: 7.91%; `CC1(C)CC(=O)C=C(Nc2ccc(F)cc2)C1`: -10%.

For the molecule `N#CCc1ccc(Oc2ccc([N+](=O)[O-])cn2)cc1`, the inhibition is 5.55%.

For the molecule `Cc1oc(-c2ccccc2)nc1C(=O)OCC(=O)NCc1ccc(Cl)cc1`, the inhibition was -0.87%. For `CCCCn1c(N)c(N(CC(C)C)C(=O)c2ccc(Cl)c(S(=O)(=O)N3CCCC3)c2)c(=O)[nH]c1=O` the value was 5.8%; for `CN(Cc1ccccc1)C(=O)C1CCCN(Cc2cccc(Cl)c2)C1` (stereo not drawn), 3.69%. Next, `COc1ccc(CN2CCCC(C(=O)N(C)Cc3ccccc3)C2)cc1OC` (stereo not drawn): 27.7%; `O=C(C1CCCN(Cc2ccccc2)C1)N1CCCCC1` (stereo not drawn): 21.6%; `COc1cccc(CN2CCCC(C(=O)N3CCCCC3)C2)c1` (stereo not drawn): 22.1%.

For the molecule `COc1ccc(CN2CCCC(C(=O)N3CCCCC3)C2)cc1` (stereo not drawn), the inhibition was 26.1%. On to `O=C(C1CCCN(Cc2ccc(Cl)cc2)C1)N1CCCCC1` (stereo not drawn), for which the inhibition is 24.9%. Next, `O=C(NNC(=O)c1cc2ccccc2o1)c1ccncc1`: 3.59%; `Cc1cc(C[n+]2ccsc2N)c2ncccc2c1`: 4.36%; `NC(=O)CC(NC(=O)c1ccc(Br)cc1)c1ccc(N2CCN(c3ccccn3)CC2)c([N+](=O)[O-])c1` (stereo not drawn): 4.07%. `O=C(NNC(=O)c1ccc([N+](=O)[O-])cc1)NC1CCCCC1`: the inhibition is 1.53%. On to `CCCC1NC(=O)c2cccnc2-n2c1nc1ccc(Cl)cc1c2=O` (stereo not drawn), for which the inhibition was 13.8%. In the case of `Cc1ccc(N2C(=O)CCC2=O)c(C)c1`, the inhibition is 4.77%.

For the molecule `Cc1ccc(-n2c(C)cc(=O)cc2C)c(C)c1`, the inhibition was 6.02%. Take `Cc1ccc(C)c(N2CC(=O)N(c3cc(C)ccc3C)CC2=O)c1`: the inhibition is 1.32%. Take `Cc1ccc(C)c(-n2nnc3ccccc3c2=O)c1`: the inhibition is 2.95%. Next, `COc1ccccc1NC(=O)C(C)n1cnc2c(oc3nc4c(cc32)CCCC4)c1=O` (stereo not drawn): -4.17%; `COc1ccc(/C=C2/CCCC(C(=O)C(F)(F)F)=C2O)cc1OC`: 6.67%. Regarding `CCOC(=O)C(=O)Nc1cc([N+](=O)[O-])ccc1C`, the inhibition is 0.69%. For `COc1cc(C(=O)NCCCc2ccccc2)cc(OC)c1OC`, the inhibition was 5.75%. Regarding `Cc1ccc(-c2n[nH]c(=S)n2C)cc1`, the inhibition was 14.7%. For `Cc1ccc(-c2cn3c(=S)[nH]nc3s2)cc1` the value was 22.2%. As to `Cc1cc(CSc2ccccc2C(=O)O)on1`, the inhibition is -2.15%. Next, `C/C(=N/NC(=O)c1ccc(-c2ccccc2)cc1)c1cc(O)cc(O)c1`: 14.9%. Next, `CC(=O)Nc1cc(S(=O)(=O)Nc2ccc(C)cc2)c(C)cc1C`: 11.6%. On to `Cc1cc(C(=O)CCC(=O)N(C)CC(=O)Nc2c(Cl)cccc2Cl)c(C)s1`, for which the inhibition was 1.85%. In the case of `C/C(=N\NS(=O)(=O)c1ccc(Cl)c([N+](=O)[O-])c1)c1cc2ccccc2o1`, the inhibition was 10.9%. Next, `CCOC(=O)c1ccc2c(c1)C1C=CCC1C(C(=O)OCC)N2` (stereo not drawn): 12.1%; `CC(=O)c1ccc2c(c1)C1C=CCC1C(c1ccncc1)N2` (stereo not drawn): 13%. For `CCOC(=O)C1Nc2ccc(C)cc2C2C=CCC12` (stereo not drawn) the value was 10.5%. As to `O=C(O)c1ccc2c(c1)C1C=CCC1C(c1ccncc1)N2` (stereo not drawn), the inhibition was 9.53%. Next, `O=C(C[C@H]1C(=O)N(CCc2ccccc2)C[C@@H]1Cc1ccccc1)Nc1ccc(Br)cc1`: 12.8%; `C[C@H]1c2cccc(O)c2C(O)=C2C(=O)[C@]3(O)C(O)=C(C(N)=O)C(=O)[C@@H](N(C)C)[C@@H]3[C@@H](O)[C@@H]21`: 8.18%; `C[C@H]1c2cccc(O)c2C(O)=C2C(=O)C3(O)C(O)=C(C(N)=O)C(=O)[C@@H](N(C)C)[C@@H]3[C@@H](O)[C@@H]21` (stereo partly drawn): 1.02%.

With `C[C@H]1c2cccc(O)c2C(O)=C2C(=O)[C@]3(O)C(O)=C(C(N)=O)C(=O)[C@@H](N(C)C)C3[C@@H](O)C21` (stereo partly drawn), the inhibition was 2.79%.

With `CN(C)c1ccc(O)c2c1CC1CC3[C@@H](N(C)C)C(=O)C(C(N)=O)C(=O)[C@]3(O)C(=O)C1C2=O` (stereo partly drawn), the inhibition was 15.3%. Consider `CN(C)c1ccc(O)c2c1CC1CC3C(N(C)C)C(=O)C(C(N)=O)=C(O)[C@@]3(O)C(=O)C1=C2O` (stereo partly drawn), for which the inhibition was 9.88%. Next, `C=C1c2cccc(O)c2C(=O)C2C(=O)[C@]3(O)C(=O)C(C(N)=O)C(=O)[C@@H](N(C)C)[C@@H]3[C@@H](O)[C@H]12` (stereo partly drawn): 73.9%; `CC(=O)Nc1ccc(-c2csc(NCCc3ccccc3)n2)cc1`: 9.25%; `O=C1CN(C(=O)COC(=O)Cc2ccccc2F)c2ccccc2N1`: 3.02%. Next, `Nc1cc(S(=O)(=O)Nc2ccccc2Cl)ccc1N1CCCC1`: 11.5%.

The values above are taken from PubChem BioAssay AID624330 (Southern Research Specialized Biocontainment Screening …, 2012).
